Results published in PubChem BioAssay.
Unmarked numbers belong to inactive results. Where a call stands in place of a potency, no number is given. For some assays here: Potency and affinity values are given separately. Calls of active or inactive are those of the source. Unless noted, no rule for the calls is given here.

Tests used:
[1] = antimalarial activity against Dd2 strain (AID 2302;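 active = growth inhibition above 50% at the single 2 µM test dose, taken to imply half-maximal potency below 2 µM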); conditions: P. falciparum Dd2 in RBCs, LDH growth readout, 72 h; at 2 µM; hits give high values
[2] = human hepatoma cell viability loss – ATP luminescence, cytotoxicity control for P. falciparum antimalarial project, primary screen (AID 2303;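 active = inhibition above 50%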); conditions: HepG2 viability, 24-48 h, at 10 µM, hits give high values
[3] = molecular target: L-lactate dehydrogenase (Plasmodium falciparum (isolate CDC / Honduras)) (UniProt Q27743); test: PfLDH activity inhibition – cell lysate, 3D7 strain, counter-screen for P. falciparum growth inhibition project (AID 2304); conditions: P. falciparum 3D7 crude extract, LDH APAD/NBT absorbance; at 2 µM; hits give high values
[4] = inhibition of 3D7 malaria parasite growth – strain 3D7 (AID 2306); conditions: P. falciparum 3D7 erythrocytic growth, LDH absorbance, 72 h; at 2 µM; hits give high values
[5] = molecular target: Calcium-dependent protein kinase 1 (Plasmodium falciparum (isolate 3D7)) (UniProt P62344); test: PfCDPK1 kinase inhibitors, biochemical, TCAMS library (AID 1159585; cut-off not given, nearly all actives have IC50 up to about 0.98 µM;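 also: inhibitors leave more ATP so luminescence rises with inhibition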); conditions: recombinant PfCDPK1, Kinase-Glo ATP depletion luminescence
[6] = molecular target: Plasmodium falciparum protein kinase 6 (PK6, PF3D7_1337100) (UniProt Q8IDW1); test: PfPK6 kinase inhibitors, biochemical, TCAMS library (AID 1159586); conditions: recombinant PfPK6, Kinase-Glo ATP depletion luminescence
[7] = molecular target: Protein kinase 7 (PK7), Plasmodium falciparum 3D7 (PF3D7_0213400) (UniProt Q7YTF7); test: inhibition of Plasmodium PK7 catalytic activity – biochemical, TCAMS antimalarial set, Kinase-Glo luminescence (AID 1159587); conditions: recombinant PfPK7, Kinase-Glo ATP depletion luminescence
[8] = molecular target: Calcium-dependent protein kinase 4 (Plasmodium falciparum (isolate 3D7)) (UniProt Q8IBS5); test: PfCDPK4 kinase inhibitors, biochemical, TCAMS library (AID 1159588; cut-off not given, nearly all actives have IC50 up to about 0.91 µM); conditions: recombinant PfCDPK4, Kinase-Glo ATP depletion luminescence
Chain of Calcium-dependent protein kinase 4 (Plasmodium falciparum (isolate 3D7)) (Q8IBS5 whole entry, looked up): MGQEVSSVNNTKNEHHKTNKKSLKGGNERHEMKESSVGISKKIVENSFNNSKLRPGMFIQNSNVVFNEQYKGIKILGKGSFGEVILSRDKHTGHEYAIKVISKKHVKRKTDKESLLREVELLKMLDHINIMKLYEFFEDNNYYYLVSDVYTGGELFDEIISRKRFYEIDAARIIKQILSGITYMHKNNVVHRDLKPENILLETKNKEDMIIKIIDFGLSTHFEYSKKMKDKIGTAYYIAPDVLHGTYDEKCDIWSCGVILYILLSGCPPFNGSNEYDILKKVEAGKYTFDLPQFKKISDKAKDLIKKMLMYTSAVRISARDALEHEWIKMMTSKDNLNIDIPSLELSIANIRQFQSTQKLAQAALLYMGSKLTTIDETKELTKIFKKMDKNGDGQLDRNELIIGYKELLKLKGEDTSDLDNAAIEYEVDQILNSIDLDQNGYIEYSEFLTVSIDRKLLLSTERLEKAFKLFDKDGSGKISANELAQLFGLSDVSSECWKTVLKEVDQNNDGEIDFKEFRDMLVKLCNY

Chain of Plasmodium falciparum protein kinase 6 (PK6, PF3D7_1337100) (Q8IDW1 1-305): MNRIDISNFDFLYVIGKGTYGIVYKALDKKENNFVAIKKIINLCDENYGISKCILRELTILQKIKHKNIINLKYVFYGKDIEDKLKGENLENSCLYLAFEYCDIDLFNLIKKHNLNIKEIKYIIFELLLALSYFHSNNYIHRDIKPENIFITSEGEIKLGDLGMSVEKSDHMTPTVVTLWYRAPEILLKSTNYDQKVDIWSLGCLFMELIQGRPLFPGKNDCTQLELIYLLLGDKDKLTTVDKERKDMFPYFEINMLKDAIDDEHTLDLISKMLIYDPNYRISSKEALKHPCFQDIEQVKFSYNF
Chain of Calcium-dependent protein kinase 1 (Plasmodium falciparum (isolate 3D7)) (P62344 whole entry, looked up): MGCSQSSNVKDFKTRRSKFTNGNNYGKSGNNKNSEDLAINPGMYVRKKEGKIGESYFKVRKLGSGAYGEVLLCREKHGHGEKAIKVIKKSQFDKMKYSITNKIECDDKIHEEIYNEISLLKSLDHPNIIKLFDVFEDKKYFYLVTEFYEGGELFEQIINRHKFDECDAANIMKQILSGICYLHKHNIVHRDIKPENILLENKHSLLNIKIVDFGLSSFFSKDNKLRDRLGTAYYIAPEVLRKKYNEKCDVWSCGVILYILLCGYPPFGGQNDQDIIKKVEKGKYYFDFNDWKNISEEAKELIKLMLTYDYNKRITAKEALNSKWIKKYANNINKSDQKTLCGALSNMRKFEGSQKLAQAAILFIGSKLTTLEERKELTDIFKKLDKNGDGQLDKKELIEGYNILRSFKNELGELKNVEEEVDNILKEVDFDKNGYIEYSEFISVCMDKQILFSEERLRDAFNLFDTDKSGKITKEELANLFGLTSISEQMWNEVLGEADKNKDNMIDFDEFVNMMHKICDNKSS
Chain of L-lactate dehydrogenase (Plasmodium falciparum (isolate CDC / Honduras)) (Q27743 whole entry, looked up): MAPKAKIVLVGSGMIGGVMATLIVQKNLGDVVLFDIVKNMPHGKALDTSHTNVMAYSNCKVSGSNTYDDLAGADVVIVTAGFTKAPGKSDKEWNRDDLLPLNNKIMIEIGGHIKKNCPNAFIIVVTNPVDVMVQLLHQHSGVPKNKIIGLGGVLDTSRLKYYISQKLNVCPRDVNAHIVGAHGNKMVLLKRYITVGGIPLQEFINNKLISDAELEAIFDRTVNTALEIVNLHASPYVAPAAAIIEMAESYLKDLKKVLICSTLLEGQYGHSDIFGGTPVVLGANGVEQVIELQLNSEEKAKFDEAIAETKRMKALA
Chain of Protein kinase 7 (PK7), Plasmodium falciparum 3D7 (PF3D7_0213400) (Q7YTF7 1-343): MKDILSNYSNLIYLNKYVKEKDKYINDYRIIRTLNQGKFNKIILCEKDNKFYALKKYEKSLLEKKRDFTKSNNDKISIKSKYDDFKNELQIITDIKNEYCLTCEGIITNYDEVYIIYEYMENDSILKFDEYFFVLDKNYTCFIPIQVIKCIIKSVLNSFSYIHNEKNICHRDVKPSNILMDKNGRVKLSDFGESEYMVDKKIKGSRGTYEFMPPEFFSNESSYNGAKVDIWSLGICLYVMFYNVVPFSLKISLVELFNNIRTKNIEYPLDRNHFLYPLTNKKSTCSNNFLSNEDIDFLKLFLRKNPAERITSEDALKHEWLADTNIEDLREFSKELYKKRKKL

Row | SMILES | growth inhibition [1] | inhibition [2] | inhibition [3] [%] | growth inhibition [4] | outcome [5] | outcome [6] | outcome [7] | outcome [8]
1 | CC(C)CCN(Cc1cncn1Cc1cccc(C(F)(F)F)c1)C(=O)c1ccccc1C#N | 96% (active) | -4% | -2 | 99% (active) | inactive | inactive | inactive | inactive
2 | Cc1ccc(S(=O)(=O)N(CCCNCc2cccc(O)c2)c2ccccc2)cc1 | 94% (active) | 6% | 2 | 95% (active) | inactive | inactive | inactive | inactive
3 | COc1ccc(C2CC(=O)C3=C(C2)NC(C)=C(C(=O)OC(C)C)C3c2ccccc2F)cc1OC (configuration not stated) | 99% (active) | 14% | 0 | 100% (active) | inactive | inactive | inactive | inactive
4 | CN(C)C1CCN(Cc2ccc(N3CCN(Cc4cccc5[nH]ccc45)CC3)nc2)CC1 | 17% | 11% | -2 | 80% (active) | inactive | inactive | inactive | inactive
5 | O=C(Nc1ccc(-c2ccccc2)cc1)Nc1cccc(Cn2ncc(N3CCNCC3)c(Cl)c2=O)c1 | 59% (active) | 30% | 5 | 100% (active) | inactive | inactive | inactive | inactive
6 | CN1CCC(NCc2ccc(-c3ccc(Cl)cc3)cc2)CC1 | 43% | 50% (active) | 6 | 99% (active) | inactive | inactive | inactive | inactive
7 | CCCCCCCc1c(C)[nH]c2ccccc2c1=O | 96% (active) | -14% | -7 | 98% (active) | inactive | inactive | inactive | inactive
8 | COc1ccccc1NC(=O)CSc1nc2cccnc2n1-c1ccccc1OC | 91% (active) | -4% | -3 | 94% (active) | inactive | inactive | inactive | inactive
9 | Cc1ccc2nc(C)cc(NN=Cc3ccccc3F)c2c1 | 100% (active) | 36% | -3 | 97% (active) | inactive | inactive | inactive | inactive
10 | O=C(CSc1nc(-c2ccccc2Cl)ns1)Nc1cccc(Cl)c1 | 89% (active) | -8% | -4 | 96% (active) | inactive | inactive | inactive | inactive
11 | CC(C)COc1ccc(Cl)cc1Cc1ccc(-c2nc3ccc(Cl)cc3[nH]2)o1 | 96% (active) | 19% | -1 | 97% (active) | inactive | inactive | inactive | inactive
12 | CN1CCc2cc(NS(=O)(=O)c3ccc(-c4ccc(Cl)s4)cc3)c(N3CCCCC3)cc2CC1 | 29% | 14% | 3 | 98% (active) | inactive | inactive | inactive | inactive
13 | N#Cc1cccc(NC(=O)c2cccc(S(=O)(=O)NC3CCN(CC4CCCCC4)C3)c2)c1 (configuration not stated) | 27% | 29% | 1 | 101% (active) | inactive | inactive | inactive | inactive
14 | Cc1ccc(N2C(N)=NC(N)=NC2(C)C)cc1Cl | 77% (active) | 66% (active) | -4 | 90% (active) | inactive | inactive | inactive | inactive
15 | O=C(Nc1cccc(CN2CCCN(CCc3ccccc3)CC2)c1)c1cc2ccccc2s1 | 39% | 37% | 4 | 93% (active) | inactive | inactive | inactive | inactive
16 | O=C(NCCNc1ccnc(Nc2ccc(F)cc2)n1)Nc1ccc2c(c1)OCO2 | 3% | 15% | 0 | 97% (active) | inactive | inactive | inactive | inactive
17 | CC(O)CNc1nc2ccccc2n1CC(=O)Nc1cccc(C(=O)Nc2cccc(C(F)(F)F)c2)c1 (configuration not stated) | 95% (active) | 2% | 0 | 99% (active) | inactive | inactive | inactive | inactive
18 | c1ccc(OCCOc2ccc(Nc3ccnc4cc5ccccc5cc34)cc2)cc1 | 96% (active) | 44% | 7 | 102% (active) | inactive | inactive | inactive | inactive
19 | Nc1c(Cl)cc(C(O)CNCCCCCOCCc2ccc3occc3c2)cc1Cl (configuration not stated) | 74% (active) | -2% | -1 | 99% (active) | inactive | inactive | inactive | inactive
